The values that follow come from PubChem BioAssay AID1117361 (Southern Research Institute, 2015).

Hit rate of the full screen: of about 3,600 compounds, about 900 (25%) were called active. No rule for the calls is given here. A selection follows. Entries with a potency or affinity are not part of this list.

The assay concerns the target Protein Tat (Human immunodeficiency virus type 1 group M subtype B (isolate HXB2)) (UniProt P04608). As to the kind of experiment: HIV-1 Tat–TAR interaction blockers – biochemical, fluorescence polarization, FAM-labeled TAR RNA, counter-screen for Vif-APOBEC3G degradation inhibitor project, dose response (AID 1117361). The conditions noted are these: Tat-TAR RNA binding; series mostly up to 100 µM. In general terms: Polarisation of emitted light reports the rotation of a fluorescent probe.
`Cc1c(-c2ccccc2)nc2ccccc2c1C(=O)O`: the molecule was called inactive.

Consider `Cc1cc(C#N)c2ccccc2n1`, for which the call was inactive.

Take `CCCCOc1ccc(C(=O)OC(C)CN(C)C)cc1` (stereo not drawn): the molecule was classed as inactive.

Consider `CCC(=O)Nc1cccc(Oc2nc(C)cc(C)c2C#N)c1`, for which the call was inactive.

Turning to `Clc1ncnc2scc(-c3ccccc3)c12`, the outcome was inactive.

Regarding `Cc1nn(Cc2ccccc2)c(C)c1NC(=O)c1cc(-c2ccc3c(c2)OCO3)on1`, the molecule was called inactive.

On to `O=C(OCc1ccc(Cl)cc1)c1cnccn1`, for which the outcome was inactive.

Turning to `NNC(=O)CCN1CCN(C(c2ccccc2)c2ccccc2)CC1`, the outcome was inactive.

On to `Cc1ccccc1CS(=O)(=O)CCC(=O)NCCN1CCN(c2cccc(Cl)c2)CC1`, for which the result was inactive.

In the case of `O=C(CN1CCN(c2nc(-c3ccccc3)cs2)CC1)Nc1ccc2c(c1)OCO2`, the molecule was called inactive.

`CCOC(=O)CSc1ncnc2c1cnn2-c1ccc(C)cc1`: the molecule was classed as inactive.

`COc1ccc(-n2nnnc2-c2ccccc2)cc1`: the outcome was inactive.

For the molecule `COc1cnc(SCc2c(Cl)cccc2Cl)nc1Cl`, the outcome was inactive.

In the case of `CC(NC(=O)CSc1nnc2n1CCCCC2)c1ccccc1Cl` (stereo not drawn), the molecule was classed as inactive.

With `Clc1c(-c2nnc3n2CCC3)sc2ccccc12`, the outcome was inactive.

In the case of `Cc1cc2cc3c(=O)[nH]c(=O)nc-3n(CC(O)C(O)C(O)CO)c2cc1C` (stereo not drawn), the molecule was called inactive.

For `CCCn1nc(NC(=O)c2ccccn2)c2cc3cc(C)ccc3nc21`, the molecule was classed as inactive.

Take `O=C1COc2ccc(C(=O)CSc3nnc(-c4cccs4)n3Cc3ccccc3)cc2N1`: the outcome was inactive.

On to `COc1cc2ccccc2cc1C(=O)N1CCN(c2ccccc2O)CC1`, for which the outcome was inactive.

As for `CCOCCNC(=O)c1ccccc1C(=O)NCCOCC`, the molecule was classed as inactive.

For the molecule `COc1ccc(Oc2nc(C)cc(C)c2C#N)cc1`, the molecule was called inactive.

Regarding `COC(=O)COn1c(-n2nc(C)cc2C)nc2ccccc2c1=O`, the molecule was classed as inactive.

Take `Cc1ccc(S(=O)(=O)n2ccc(=O)[nH]2)cc1`: the result was inactive.

As for `CCN(CC)C(=O)c1sc(NC(=O)c2ccc3c(c2)OCO3)c(C#N)c1C`, the result was inactive.

For `CCOC(=O)c1c(NC(=O)c2cc(CC(C)C)on2)sc(C(C)=O)c1C`, the molecule was called inactive.

As to `O=C(COC(=O)C12CC3CC(CC(Br)(C3)C1)C2)Nc1ccc2[nH]c(=O)[nH]c2c1`, the molecule was classed as inactive.

`COc1cc(CC(=O)NCC(C)(C)N2CCOCC2)cc(OC)c1OC`: the outcome was inactive.

For `CCC(Sc1nc(-c2ccccc2)cc(=O)[nH]1)C(=O)O` (stereo not drawn), the call was inactive.

For the molecule `N#C/C=C\Oc1ccc(Cl)cc1N`, the outcome was inactive.

For the molecule `COc1ccccc1OCCOc1ccccc1/C=N/n1cnnc1`, the outcome was inactive.

With `Cc1c(C(=O)N2CCN(c3ccccc3F)CC2)sc2nc(-c3ccccc3)cn12`, the call was inactive.

For the molecule `CN(c1ccc(C(=O)N2CCc3ccccc3C2)cc1)S(C)(=O)=O`, the molecule was called inactive.

For `COc1ccc(C)cc1NC(=O)COC(=O)CCC(=O)c1cccs1`, the result was inactive.

For the molecule `CCn1c(N)c(C(=O)NCc2ccc3c(c2)OCO3)sc1=S`, the molecule was classed as inactive.

Regarding `CCCn1nc2cc(C(=O)NCc3ccc4c(c3)OCO4)ccc2c1OCC`, the result was inactive.

Consider `COC(=O)C1=C(O)/C(=C/c2cccc(OC)c2O)N=C1C`, for which the molecule was called inactive.

Consider `CCOC(=O)c1c(C)c(/C=N/Nc2ccccc2)n(C)c1C`, for which the result was inactive.

For `COC(=O)C1=C(O)/C(=C\c2ccc(CNC(=O)C(=O)Nc3ccc(C)c(C)c3)o2)N=C1C`, the result was inactive.

`CCC(C)Nc1nc2c(c(=O)[nH]c(=O)n2C)n1CCC(C)C` (stereo not drawn): the call was inactive.

As to `COC(=O)c1cn[nH]c1NC(=S)Nc1ccc(C)cc1Cl`, the molecule was called inactive.

For `CCCCNC(=O)C1CCCN(S(=O)(=O)c2ccc(-n3cnnn3)cc2)C1` (stereo not drawn), the call was inactive.

For the molecule `CCN(CC)c1ccc(C2C3CCCCC3(O)CCN2CC(=O)Nc2ccccc2)cc1` (stereo not drawn), the outcome was inactive.

For `COc1ccccc1NC(=O)c1cc2ccccc2o/c1=N\O`, the molecule was called inactive.

Regarding `CC1CN(S(=O)(=O)c2cc(C(=O)NCc3ccncc3)ccc2Cl)CC(C)O1` (stereo not drawn), the outcome was inactive.

Take `Cc1ccc(Cn2ccc(NC(=O)c3cc(-c4cccc(Cl)c4)on3)n2)cc1`: the call was inactive.

Take `COc1ccc(NC(=O)C2CCCNC2)cc1OCC(C)C` (stereo not drawn): the result was inactive.

For the molecule `O=c1c2c(nc(NCCO)n1CC1CCCCC1)-c1ccccc1CC21CCCC1`, the outcome was inactive.

For `CC(Sc1nnnn1C)C(=O)Nc1ccccc1-c1ccccc1` (stereo not drawn), the outcome was inactive.

As for `CCOC(=O)CCC(=O)N1CCNC(=O)C1`, the molecule was classed as inactive.

As to `CCNC(=O)c1ccc(-n2nc(C(F)(F)F)c3c2CCCC3)cc1`, the call was inactive.

Take `CS(=O)(=O)c1ccc2nnn(OCC(=O)Nc3cccc(C#N)c3)c2c1`: the outcome was inactive.

Turning to `Cc1cccc2c1NC1(CCCC1)CC2C` (stereo not drawn), the molecule was classed as inactive.

As to `O=C(NCCCN1CCOCC1)C1CC(=O)N(CCc2ccccc2)C1` (stereo not drawn), the call was inactive.

With `CCN(CC)c1ccc(NC(=O)c2c(C)noc2C)cc1`, the call was inactive.

Turning to `O=C(c1ccc2c(c1)[nH]c(=S)n1c3ccccc3nc21)N1CCN(c2cccc(Cl)c2)CC1`, the molecule was called inactive.

As for `COc1ccc(S(=O)(=O)N2CCC(C(=O)NCc3cccnc3)CC2)cc1Cl`, the molecule was called inactive.

In the case of `COc1cc(NC(=O)c2cc3nc(-c4ccccc4)cc(-c4ccccc4)n3n2)cc(OC)c1OC`, the result was inactive.

Take `CC(=O)c1cccc(NC(=O)CC2Oc3ccc(C)cc3NC2=O)c1` (stereo not drawn): the call was inactive.

In the case of `O=C(CCNS(=O)(=O)c1ccc(Cl)cc1)NCc1cccnc1`, the call was inactive.

`C=C(C)C1CC=C(C)/C(=N\NC(=O)CCC(=O)Nc2ccc(C)c(C)c2)C1` (stereo not drawn): the call was inactive.

As to `O=c1c2c([nH]c3ccccc13)CCCCCC2`, the outcome was inactive.

On to `CC(C)CCNC(=O)Cn1c2c(c(-c3ccccc3Cl)cc1=O)CCC2`, for which the molecule was called inactive.

For the molecule `FC(F)(F)C1=Nc2cccc3cccc(c23)N1`, the molecule was classed as inactive.

Regarding `CCc1nc(-c2ccc(C)nc2OC)no1`, the molecule was called inactive.

Consider `CS(=O)(=O)c1ccc(C(=O)Nc2nc(-c3ccco3)c(-c3ccco3)s2)cc1`, for which the molecule was classed as inactive.

In the case of `COc1ccc(NC(=O)CSc2nc3c(cc2C#N)CN(C)CC3)cc1`, the molecule was classed as inactive.

Turning to `O=S(=O)(N1CCOCC1)N1CCCN(S(=O)(=O)N2CCOCC2)CC1`, the molecule was classed as inactive.

For the molecule `Cc1c(C(=O)N2CCCCC2)nnn1-c1nonc1N`, the result was inactive.

In the case of `CCOC(=O)N1CCC(N2C(=O)c3ccccc3C2Nc2ccccc2)CC1` (stereo not drawn), the molecule was classed as inactive.

As to `COc1ccc(C(=O)n2nc(-c3ccc(Cl)cc3)nc2N)cc1OC`, the result was inactive.

As to `COc1ccc(-c2noc(Cc3ccc(Cl)cc3)n2)cc1OC`, the call was inactive.

Regarding `Cc1cc(C)c2c(=N)c3ccccc3n(CCCCCCCCn3c4ccccc4c(=N)c4c(C)cc(C)nc43)c2n1`, the call was inactive.

For `COc1cccc(OC)c1OCCCc1c(C)n[nH]c1C`, the molecule was called inactive.
